# Test results published in PubChem BioAssay (NCI).
# This is part of a sample that, as a whole, favours compounds with a hit. Of some 83,000 tested, about 20% had one in any assay.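 Negative percent growth values reflect cell death: -40 means 40% of the cells present at the start died, and -100 means all died.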 A number with no mark means an inactive call. Activity calls are given as the source filed them. The calls were made as follows: active = growth percent below 10; inactive = the rest.
# System: HL-60(TB) leukemia
# Assay: NCI-60 one-dose screen, 48 h (100 = growth as untreated, 0 = no growth, -100 = all killed)
# Conditions: 10 µM unless noted
row,SMILES,growth
1,O=S1(=O)CCN(Cc2ccccc2)CC1,108%
2,CCN1C(=O)N(CC)C2C1NN=c1s/c(=C3\C(=O)N(C4CCCC4)c4ccccc43)c(=O)n12 (stereo unspecified),-44.5% (active)
3,CCCCCCCCCCCCc1ccc(C(=O)/C=C/C(=O)O)cc1,26.6%
4,COc1ccc(Cc2cnc(NC(=O)c3cc(C)oc3C)s2)cc1,-9.34% (active)
5,C=C1C(=O)O[C@H]2[C@H]1CC/C(Cn1cc(-c3cc(C)c(C)cc3C)nn1)=C\CC[C@@]1(C)O[C@@H]21,-9.09% (active)
6,Cc1ccc2oc(=O)cc(-c3sc(N4CCCCC4)nc3-c3ccccc3)c2c1,95%
7,O=S(=O)(/N=c1/n(-c2ccccc2)nc2n1CCN2C1=NCCN1)c1ccc(-c2ccccc2)cc1,136%
8,c1csc(-c2cnc3nonc3n2)c1,1.96% (active)
9,CCCCCCCCCCCC(=O)NCCC[N+](C)(C)CC(=O)[O-],101%
10,COc1cccc(C(=O)NNC(=O)c2cccc3ccccc23)c1,97.8%
11,CCC(C)(C)c1ccc(OCCCCCCN2CCN(c3ccc(C)c(Cl)c3)CC2)cc1,84.5%
12,O=C(CI)Nc1ccc(O)c2ccccc12,-11.9% (active)
13,COc1ccc(-c2nc(Cl)c3c(C)nn(-c4ccc(F)cc4)c3n2)cc1,98.3%
14,CCOC(=O)c1c(C=O)nc2ccccc2c1/C=C/c1ccc(Cl)cc1,69.7%
15,NC(=S)N/N=C/C(=O)O,87.8%
16,O=CNc1c(Cl)cc2c(c1Cl)Cc1cc([N+](=O)[O-])ccc1-2,17.5%
